Results: the supplement of paper PMC10127200
Where a name gives a salt, the structure may show the parent alone.

Test system: A549
Assay: Euclidean distance of Cell Painting phenotypic profile (signed KS, 77 features) to DMSO centroid (dimensionless distance); 5 or 10 uM (library dependent); higher = stronger phenotypic change vs DMSO (phenoactivity)
Settings: 48 h
Method in brief: (§1)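 At 10 or 5 uM, as set by the library, and 0.1% DMSO final, compounds were applied for 48 h to five cancer lines and one healthy fibroblast line. Stained cells were imaged confocally at 20X in 9 fields per well, and Harmony extracted 77 features scored as signed Kolmogorov-Smirnov statistics against vehicle wells on the same plate. Profiles underwent plate-position correction, correlation weighting and replicate averaging at the top dose. Phenoactivity is the Euclidean distance from each such profile to the median vehicle profile.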

SMILES	Euclidean distance
Cc1nnc(SCC2=C(C(=O)O)N3C(=O)[C@@H](NC(=O)Cn4cc(Cl)c(=O)c(Cl)c4)[C@H]3SC2)s1 [Cefazedone]	0.841
Cc1ccc([C@@H]2O[C@H](CO)[C@@H](O)[C@H](O)[C@H]2O)cc1Cc1ccc(-c2ccc(F)cc2)s1 [Canagliflozin hemihydrate]	2.27
C/C(=N\NC(=S)N1CCC1)c1ccccn1	3.49
C[n+]1c2ccccc2nc2ccccc21 [Phenazine methosulfate]	2.82
COC(=O)C1=C(C)NC(C)=C(C(=O)OC2CCCN(Cc3ccccc3)C2)C1c1cccc([N+](=O)[O-])c1 (centres undefined) [Benidipine HCl]	0.86
Nc1nccc(Oc2ccc(NC(=O)c3c[nH]cc(-c4ccc(F)cc4)c3=O)cc2F)c1Cl	1.17
CC(C)N(CCC(=O)c1ccc2ccccc2c1)Cc1ccccc1	1.15
O=C1c2c(O)ccc(O)c2C(=O)c2c(NCCNCCO)ccc(NCCNCCO)c21 [Mitoxantrone 2HCl]	5.26
NCCc1c[nH]cn1 [Histamine Phosphate]	0.956
C=C1CC[C@H]2C(=C)CC[C@H]3C(=C)C(=O)O[C@@H]3[C@@H]12 [Dehydrocostus Lactone]	3.77
CCCC(=O)OCOC(=O)C1=C(C)NC(C)=C(C(=O)OC)C1c1cccc(Cl)c1Cl (centres undefined) [Clevidipine Butyrate]	0.675
CN1CCN(C2=Nc3cc(Cl)ccc3Nc3ccccc32)CC1 [Clozapine]	1.56
COCC(=O)Nc1c(I)c(C(=O)NCC(O)CO)c(I)c(C(=O)N(C)CC(O)CO)c1I (centres undefined) [Iopromide]	0.999
CNCCC=C1c2ccccc2CCc2ccccc21 [Nortriptyline hydrochloride]	1.13
CC[C@@H](CO)NCCN[C@@H](CC)CO [Ethambutol 2HCl]	0.663
CC#CCn1c(N2CCC[C@@H](N)C2)nc2c1c(=O)n(Cc1nc(C)c3ccccc3n1)c(=O)n2C [Linagliptin]	0.984
CONC(=O)Nc1ccc(-c2sc3c(c2CN(C)C)c(=O)n(-c2ccc(OC)nn2)c(=O)n3Cc2c(F)cccc2F)cc1 [Relugolix]	0.927
Cc1ccc(/C(=C\CN2CCCC2)c2ccccn2)cc1 [Triprolidine Hydrochloride]	0.986
NCCCC[C@H](NC(=O)[C@@H](NC(=O)[C@H](Cc1c[nH]c2ccccc12)NC(=O)[C@H](CCCCN)NC(=O)[C@H](CCCCN)NC(=O)[C@H](Cc1c[nH]c2ccccc12)NC(=O)[C@H](Cc1c[nH]c2ccccc12)NC(=O)[C@H](CCCCN)NC(=O)[C@@H](N)CCCCN)C(c1ccccc1)c1ccccc1)C(N)=O	1.24
Nc1nccc2c1ncn2C1C=C(CO)C(O)C1O (centres undefined) [3-Deazaneplanocin A (DZNeP)]	1.27
Clc1ccc(Nc2nnc(Cc3ccncc3)c3ccccc23)cc1 [Vatalanib (PTK787) 2HCl]	1.05
O=c1cc(-c2ccccc2)oc2cc(O)c(O)c(O)c12 [Baicalein]	1.65
C/C=C1/[C@H](O[C@@H]2O[C@H](CO)[C@@H](O)[C@H](O)[C@H]2O)OC=C(C(=O)OC)[C@H]1CC(=O)OCCc1ccc(O)c(O)c1 [Oleuropein]	0.844
C[C@@H]1O[C@@H](Oc2c(-c3ccc(O)c(O)c3)oc3cc(O)cc(O)c3c2=O)[C@H](O)[C@H](O)[C@H]1O [Quercitrin]	1.14
C=C(CC)C(=O)c1ccc(OCC(=O)O)c(Cl)c1Cl [Ethacrynic Acid]	1.01
CC[C@H](C)[C@H](NC(=O)[C@H]([C@@H](C)CC)N(C)C(C)=O)C(=O)N[C@H](C(=O)N[C@@H](CC(C)C)C(=O)[C@@]1(C)CO1)[C@@H](C)O [Epoxomycin]	2.8
Oc1c(Cl)cc(Cl)c(Cl)c1Cc1c(O)c(Cl)cc(Cl)c1Cl [Hexachlorophene]	1.62
C[C@H](CCC(=O)O)[C@H]1CC[C@H]2[C@@H]3CC[C@@H]4C[C@H](O)CC[C@]4(C)[C@H]3C[C@H](O)[C@]12C [Deoxycholic acid]	0.94
CC(=O)O[C@H]1C(=O)[C@@]2(C)[C@H]([C@H](OC(=O)c3ccccc3)[C@]3(O)C[C@H](OC(=O)[C@H](O)[C@@H](NC(=O)c4ccccc4)c4ccccc4)C(C)=C1C3(C)C)[C@]1(OC(C)=O)CO[C@@H]1C[C@@H]2O [Paclitaxel]	2.6
Cc1ccccc1OCC(O)CO (centres undefined) [Mephenesin]	0.804

Test system: DU145
Assay: as above
Settings: 48 h
Method in brief: as §1

SMILES	Euclidean distance
O=C(O)COc1nn(Cc2ccccc2)c2ccccc12 [Bendazac]	1.13
COc1ccc(Cl)cc1NC(=O)Nc1cc(C)nc2ccccc12	1.06
C#C[C@]1(OC(C)=O)CC[C@H]2[C@@H]3CCC4=C[C@@H](OC(C)=O)CC[C@@H]4[C@H]3CC[C@@]21C [Ethynodiol diacetate]	0.938
CN[C@H]1C(=O)N[C@@H]2Cc3ccc(cc3)Oc3cc4cc(c3O[C@@H]3O[C@H](C(=O)O)[C@@H](O)[C@H](O)[C@H]3NC(=O)CCCCCCCCC(C)C)Oc3ccc(cc3Cl)[C@@H](O)[C@@H]3NC(=O)[C@H](NC(=O)[C@@H]4NC(=O)[C@@H](NC2=O)c2cc(cc(O)c2Cl)Oc2cc1ccc2O)c1ccc(O)c(c1)-c1c(O[C@H]2O[C@H](CO)[C@@H](O)[C@H](O)[C@@H]2O)cc(O)cc1[C@@H](C(=O)NCCCN(C)C)NC3=O [Dalbavancin]	1.15
Cc1nccn1CC1CCc2c(c3ccccc3n2C)C1=O (centres undefined) [Ondansetron Hydrochloride Dihydrate]	0.998
CCC(=O)O[C@]1(C(=O)CCl)[C@@H](C)C[C@H]2[C@@H]3CCC4=CC(=O)C=C[C@]4(C)[C@@]3(F)[C@@H](O)C[C@@]21C [Clobetasol propionate]	2.55
CNC[C@H](O)c1ccc(O)c(O)c1 [Epinephrine HCl]	0.9
CCOC(=O)C1=C(COCCN)NC(C)=C(C(=O)OC)C1c1ccccc1Cl (centres undefined) [Amlodipine]	0.877
Cc1c(O)cccc1C(=O)N[C@@H](CSc1ccccc1)[C@H](O)CN1C[C@H]2CCCC[C@H]2C[C@H]1C(=O)NC(C)(C)C [Nelfinavir Mesylate]	1.22
Cc1nnc(SCC2=C(C(=O)O)N3C(=O)[C@@H](NC(=O)Cn4cc(Cl)c(=O)c(Cl)c4)[C@H]3SC2)s1 [Cefazedone]	0.667
Cc1ccc([C@@H]2O[C@H](CO)[C@@H](O)[C@H](O)[C@H]2O)cc1Cc1ccc(-c2ccc(F)cc2)s1 [Canagliflozin hemihydrate]	0.936
C/C(=N\NC(=S)N1CCC1)c1ccccn1	3.44
C[n+]1c2ccccc2nc2ccccc21 [Phenazine methosulfate]	4.95
COC(=O)C1=C(C)NC(C)=C(C(=O)OC2CCCN(Cc3ccccc3)C2)C1c1cccc([N+](=O)[O-])c1 (centres undefined) [Benidipine HCl]	0.823
Nc1nccc(Oc2ccc(NC(=O)c3c[nH]cc(-c4ccc(F)cc4)c3=O)cc2F)c1Cl	1.56
CC(C)N(CCC(=O)c1ccc2ccccc2c1)Cc1ccccc1	0.815
O=C1c2c(O)ccc(O)c2C(=O)c2c(NCCNCCO)ccc(NCCNCCO)c21 [Mitoxantrone 2HCl]	4.77

SMILES	Euclidean distance
NCCc1c[nH]cn1 [Histamine Phosphate]	1.77
C=C1CC[C@H]2C(=C)CC[C@H]3C(=C)C(=O)O[C@@H]3[C@@H]12 [Dehydrocostus Lactone]	7.43
CCCC(=O)OCOC(=O)C1=C(C)NC(C)=C(C(=O)OC)C1c1cccc(Cl)c1Cl (centres undefined) [Clevidipine Butyrate]	1.47
CN1CCN(C2=Nc3cc(Cl)ccc3Nc3ccccc32)CC1 [Clozapine]	1.21
COCC(=O)Nc1c(I)c(C(=O)NCC(O)CO)c(I)c(C(=O)N(C)CC(O)CO)c1I (centres undefined) [Iopromide]	0.749
CNCCC=C1c2ccccc2CCc2ccccc21 [Nortriptyline hydrochloride]	1.37
CC[C@@H](CO)NCCN[C@@H](CC)CO [Ethambutol 2HCl]	1.06
CC#CCn1c(N2CCC[C@@H](N)C2)nc2c1c(=O)n(Cc1nc(C)c3ccccc3n1)c(=O)n2C [Linagliptin]	0.641
CONC(=O)Nc1ccc(-c2sc3c(c2CN(C)C)c(=O)n(-c2ccc(OC)nn2)c(=O)n3Cc2c(F)cccc2F)cc1 [Relugolix]	1.37
Cc1ccc(/C(=C\CN2CCCC2)c2ccccn2)cc1 [Triprolidine Hydrochloride]	0.542
NCCCC[C@H](NC(=O)[C@@H](NC(=O)[C@H](Cc1c[nH]c2ccccc12)NC(=O)[C@H](CCCCN)NC(=O)[C@H](CCCCN)NC(=O)[C@H](Cc1c[nH]c2ccccc12)NC(=O)[C@H](Cc1c[nH]c2ccccc12)NC(=O)[C@H](CCCCN)NC(=O)[C@@H](N)CCCCN)C(c1ccccc1)c1ccccc1)C(N)=O	1.35
Nc1nccc2c1ncn2C1C=C(CO)C(O)C1O (centres undefined) [3-Deazaneplanocin A (DZNeP)]	1.19
Clc1ccc(Nc2nnc(Cc3ccncc3)c3ccccc23)cc1 [Vatalanib (PTK787) 2HCl]	1.47
O=c1cc(-c2ccccc2)oc2cc(O)c(O)c(O)c12 [Baicalein]	1.25
C/C=C1/[C@H](O[C@@H]2O[C@H](CO)[C@@H](O)[C@H](O)[C@H]2O)OC=C(C(=O)OC)[C@H]1CC(=O)OCCc1ccc(O)c(O)c1 [Oleuropein]	0.63
C[C@@H]1O[C@@H](Oc2c(-c3ccc(O)c(O)c3)oc3cc(O)cc(O)c3c2=O)[C@H](O)[C@H](O)[C@H]1O [Quercitrin]	0.64
C=C(CC)C(=O)c1ccc(OCC(=O)O)c(Cl)c1Cl [Ethacrynic Acid]	1.03
